Assay results: PubChem BioAssay AID588697 (Southern Research Specialized Biocontainment Screening …, 2011)
Inconclusive results are not listed. Calls of active or inactive are those of the source.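 How the source made its calls: active means inhibition of at least 30% at any tested concentration; inactive means the rest, inconclusive results apart.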

What follows are molecules tested on M18 aspartyl aminopeptidase (Plasmodium falciparum 3D7) (assay: PfM18AAP inhibitors, dose response, counter-screen for PfM17LAP inhibitor project, biochemical, QFRET fluorogenic substrate (AID 588697)). Details: recombinant PfM18AAP, H-Glu-NHMec fluorogenic substrate; series mostly up to 100 µM.

Q: How did the outcome turn out when `O=C(CSc1ccccc1)Nc1cccc2c1C(=O)NC2=O` was run?
A: The outcome was “inactive”.

Q: With `COC(=O)c1c(NC(=O)C2CC=CCC2C(=O)O)sc(C)c1-c1ccc(C)cc1` (centres undefined) as the molecule, how does the outcome read?
A: Its outcome is “inactive”.

Q: How did the outcome turn out when `COc1cc(NC(=O)CSc2ccccc2)c(C(=O)O)cc1OC` was run?
A: Its outcome is “inactive”.

Q: With `CCC(C)(C)C1CCc2c(sc(NC(=O)C3CC(C)=C(C)CC3C(=O)O)c2C(=O)OC)C1` (centres undefined) as the molecule, how does the outcome read?
A: Its outcome is “inactive”.

Q: How did the outcome turn out when `O=C(O)c1ccccc1C(=O)Nc1nc2c(s1)CCCC2` was run?
A: Its outcome is “inactive”.

Q: `NC(N)=NCCC[C@H](N)C(=O)NO` was tested. Which outcome did it give?
A: Its outcome is “inactive”.

Q: For `Cc1cc(SCC(=O)Nc2ccccc2C(=O)O)nc2ccccc12`, which outcome is on record?
A: Its outcome is “inactive”.

Q: `COc1cc(NC(=O)c2ccc(-c3ccccc3)cc2)c(C(=O)O)cc1OC` was tested. Which outcome did it give?
A: Its outcome is “inactive”.

Q: With `O=C1OCCC1Sc1nnc(NC2CCCCC2)s1` (centres undefined) as the molecule, how does the outcome read?
A: Its outcome is “inactive”.
